Screening results (PubChem BioAssay)
G9a inh – inhibitors of human histone lysine methyltransferase G9a. G9a H3K9 monomethylation, AlphaScreen, 2 h. Potency, µM (series often up to 102 µM), actives largely listed as inhibitors. 8.8% of 350,000 active. AID 504332; further: nearly all actives have a fitted effect of over 75% in size
Target sequence (Q96KQ7 913-1193 limits assumed): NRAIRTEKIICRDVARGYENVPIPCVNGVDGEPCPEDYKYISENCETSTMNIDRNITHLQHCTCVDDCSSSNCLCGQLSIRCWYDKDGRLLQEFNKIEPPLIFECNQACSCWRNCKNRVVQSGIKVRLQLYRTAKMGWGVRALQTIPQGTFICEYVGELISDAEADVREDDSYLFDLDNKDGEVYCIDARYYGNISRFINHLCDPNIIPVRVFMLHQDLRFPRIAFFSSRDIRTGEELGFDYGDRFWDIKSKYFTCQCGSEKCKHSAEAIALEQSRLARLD
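Methyltransferase reactions run at room temperature for 2 h (20 nM enzyme, 500 nM biotin-H3K9 peptide, 20 uM SAM) after a 15 min compound preincubation; product detected by AlphaScreen beads and anti-H3K9me1 antibody.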
BAZ2B inh – inhibitors of human BAZ2B bromodomain; AID 504333; AlphaScreen BAZ2B-H3K14Ac peptide displacement; Q9UIF8; 4.4% of 360,000 active; Potency, µM (titrated, usually from 114 µM), usual class: inhibitors; further: nearly all actives have a fitted effect of over 60% in size
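Multi-concentration screen (max 110 uM) measuring displacement of acetylated histone H3 peptide from BAZ2B by AlphaScreen, using 50 nM protein, 50 nM peptide and 10 ug/mL streptavidin donor plus Ni-chelate acceptor beads.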
CtBP-E1A inh – inhibitors of CtBP/E1A interaction; activity change, % (concentration not given with the values); 0.49% of 340,000 active; AlphaScreen GST-E1A/His-CtBP binding, 1536-well; hits give low values; AID 651724; in the data active means activity change below about -65%; inconclusive means mostly about -30% to -63%
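Steps: dispense buffer (Tris pH 8.0, NaCl 300 mM, TCEP 1 mM, BSA, Tween 20); add 5X protein mix (GST-E1A, His-CtBP, 125 nM each); pin 23 nL compound; 2 h at 37 °C, dark; add 5X beads (50 ug/mL); 1 h; read.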
Six1-Eya2 blk – inhibitors of human Six1/Eya2 interaction. AlphaScreen GST-Six1/His-Eya2 binding, biochemical; hits give low values. activity change, % (no concentration beside the values). 0.56% of 360,000 active; in the data active means activity change below about -65%; inconclusive means mostly about -30% to -63%
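Compounds are tested against tagged Six1 and Eya2 proteins bridged by glutathione donor and nickel acceptor beads; after a one-hour incubation at 37 °C without light, AlphaScreen emission is recorded.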
JMJD2A Tudor inh – JMJD2A Tudor domain (human) inhibition; AlphaScreen JMJD2A-Tudor / H3K4me3 peptide binding; Potency, µM (highest dose often 114 µM), actives largely listed as inhibitors; 4.4% of 390,000 active; AID 504339; further: nearly all actives have a fitted effect of over 50% in size
HP1b binding inh – blocks HP1-beta chromodomain binding to methylated histone tails | P83916 | AlphaScreen HP1-beta / biotin-H3K9me3 peptide binding | Potency, µM (highest dose often 114 µM), hits mostly inhibitors | 0.56% of 390,000 active | AID 540317; further: nearly all actives have a fitted effect of over 70% in size
Target sequence (P83916 whole entry, looked up): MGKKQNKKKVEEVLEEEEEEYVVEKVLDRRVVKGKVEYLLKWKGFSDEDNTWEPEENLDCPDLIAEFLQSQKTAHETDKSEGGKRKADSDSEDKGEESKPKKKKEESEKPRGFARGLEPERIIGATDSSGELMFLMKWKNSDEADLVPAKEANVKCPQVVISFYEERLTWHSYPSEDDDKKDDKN
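AlphaScreen: HP1-beta (50 nM) preformed 30 min with biotin-H3(1-18)K9me3 peptide (50 nM) in PBS pH 7.4, 0.01% Tween-20. Compound added for 30 min at RT, then streptavidin donor/nickel chelate acceptor beads (10 ug/mL) for 30 min.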
A number is an active result; 0 = inactive; ? = inconclusive; - = not tested or not shown; [ ] = another dose, or the depositor's remark. This is a sample that favours compounds with a hit; in the whole collection about 10% have one here. Unless noted, the call rests on the fitted dose curve; in most records, active means well fitted inhibition curve with a large enough effect; inconclusive means small, poorly fitted or top-dose-only effect; inactive means no such curve, though single readings can be large or run the other way.

SMILES	G9a inh	BAZ2B inh	CtBP-E1A inh	Six1-Eya2 blk	JMJD2A Tudor inh	HP1b binding inh
COc1cccc(Cn2c(SCC(=O)N(C)c3ccccc3)nc3ccccc32)c1	0	0	-	-	0	0
Cc1ccc2c(c1)c(=O)c1c3n2CCN(C(=O)CCl)C3CC1 (stereo not drawn)	11µM	40µM	0	0	?	0
Cc1ccccc1N=CC=C1OC(C)(C)C(C)(C)O1	40µM	0	0	0	0	0
C/C(=N/Nc1ccnc2cc(Cl)ccc12)c1ccc(N)cc1	1.78µM	44.7µM	0	0	?	0
O=C(c1ccco1)N1CCN(Cc2ccccc2Br)CC1	20µM	32µM	-	0	8.9µM	?
CNS(=O)(=O)c1cn(CC(=O)NCc2ccc(N(C)C)cc2)cc1S(=O)(=O)NC	0	0	0	0	0	0
O=C(Nc1cnc2ccccc2c1)c1cccnc1	0	0	0	0	0	0
COc1cc(/C=C(\C#N)C(=O)N2CCc3ccccc32)ccc1O	28µM	?	0	0	?	0
CC(C)OC(=O)c1c2c(n3ccccc13)C(=O)c1ccccc1C2=O	?	32µM	0	0	?	?
Cc1cccc(NC(=S)NN2CCN(C)CC2)c1	56µM	0	0	0	0	0
Cc1ccn2c(NCc3ccc4c(c3)OCO4)c(-c3ccc(O)cc3)nc2c1	0	0	0	0	0	0
O=C(NCCc1ccccc1)/C(=C/c1ccco1)c1ccccc1	10µM	?	0	0	0	0
CCOc1cccc2cc(-c3nc(-c4ccccc4C)no3)c(=O)oc12	0	0	-	-	0	0
CCc1nc2ccc(C(=O)N(C)CCCN(C)C)cn2c1N(C=O)CCC(C)C	-	-	0	0	-	-
O=C(Nc1c(Cl)cccc1Cl)Oc1cccc2cccnc12	-	-	-93.6	-90.3	-	-
Cc1ccc(C(=O)Nc2c(-c3ccccc3)nc3ccccn23)cc1C	0	0	-	-	0	0
CC(C)(NO)/C(=N/O)c1ccc(Br)cc1	31.6µM	?	0	0	28.2µM	0
CN(C)c1ccc(NC(=O)CCN2CCN(c3ccccn3)CC2)cc1	50.1µM	0	-	0	0	0
CNC(=O)C(=O)Nc1cc2c3c(c1)CCC(=O)N3CCC2	0	0	-	0	0	0
CN(C)S(=O)(=O)c1ccc(NC(=O)COC(=O)c2ccccn2)cc1	50.1µM	?	0	0	?	0
CC(=O)Nc1ccc(S(=O)(=O)Oc2cccc(/C=N/N=C3/NC(=O)C(CC(=O)O)S3)c2)cc1 (stereo not drawn)	?	56µM	0	0	0	0
O=C(O)c1ccccc1/C=N/Nc1nc(N2CCCCC2)nc(N2CCCCC2)n1	0	0	-	-	-	-
CCCCOc1ccc(/C(O)=C2/C(=O)C(=O)N(Cc3cccnc3)C2c2ccncc2)c(C)c1 (stereo not drawn)	44.7µM	0	0	0	0	0
O=C(NC(c1ccccc1)c1ccccc1)c1ccccc1	-	-	0	0	0	0
COc1ccccc1OCCOCCOc1ccc(C)cc1Br	0	0	0	0	0	0
SMILES	G9a inh	BAZ2B inh	CtBP-E1A inh	Six1-Eya2 blk	JMJD2A Tudor inh	HP1b binding inh
Cc1sc2ncnc(NCC(O)c3ccc([N+](=O)[O-])cc3)c2c1C (stereo not drawn)	0	0	0	0	0	0
COC(=O)C[C@@H]1CC[C@H](NC(=O)Nc2cccc(F)c2)[C@@H](CO)O1	-	-	0	0	-	-
Clc1ccc(C=Cc2ccccn2)c(Cl)c1	-	-	0	0	0	0
COC(=O)[C@]12CCCCC=C1N(Cc1ccco1)C(=O)[C@H](CC(=O)NCC13CC4CC(CC(C4)C1)C3)C2	-	-	0	0	-	-
Cc1ccc(-c2nnn(CC(=O)N(Cc3cccs3)C(C(=O)NC(C)(C)C)c3ccco3)n2)o1 (stereo not drawn)	17.8µM	0	0	0	0	0
Cc1cc(C)c(S(=O)(=O)/N=C2\C=C(NS(=O)(=O)c3ccccc3)C(=O)c3ccccc32)c(C)c1	6.31µM	5.62µM	0	0	12.6µM	?
COc1cc(CN2CCC(C)CC2)ccc1OCc1ccccc1	?	?	0	0	25µM	?
COc1ccccc1-n1c(C)cc(C=O)c1C	0[12.7 µM]	0	0	0	0	0
COc1ccc(C(CC(=O)N2CCOCC2)c2c(OC)cc(OC)c3ccc(=O)oc23)cc1 (stereo not drawn)	0[12.7 µM]	0	0	0	0	0
COC(=O)c1c(C(=O)OC)c2ccccn2c1C(=O)c1ccc([N+](=O)[O-])cc1	?	?	0	?	?	0
Cc1ccc(S(=O)(=O)N=Nc2c(O)[nH]c3ccccc23)cc1	1.6µM	?	0	0	0	0
O=C(NC1CCCc2ccccc21)c1cccnc1 (stereo not drawn)	0	0	0	0	0	0
CCN(CC)c1nc(C#N)nc(N2CCOCC2)n1	-	-	-	-	0	0
S=c1[nH]nc(-c2cc(-c3ccco3)[nH]n2)n1-c1ccccc1Cl	4.5µM	50µM	0	0	89µM	0
CC(=O)NC(=S)Nc1ccc(NC(=O)COc2ccc(Cl)cc2)cc1	5.6µM	0	0	0	0	0
CC(=O)Nc1ccc(S(=O)(=O)Nc2ccc(S(=O)(=O)Nc3nc(C)cc(C)n3)cc2)cc1	?	0	0	0	0	0
CCOC(=O)N1CCN(S(=O)(=O)N2CCCC(C(=O)NCCc3ccc(OC)c(OC)c3)C2)CC1 (stereo not drawn)	0	0	0	0	0	0
CC(C)C[C@H]1CN(CCCC[C@@H]2CNC(=O)C(=O)N2CC2CCCCC2)C(=O)C(=O)N1CCc1ccccc1	-	-	0	0	-	-
O=C1CCN(S(=O)(=O)c2ccc(Cl)cc2)CC1	0	0	0	0	0	0
CCOC(=O)c1sc(N=NC2=C(O)CCCC2=O)c(C(=O)OCC)c1C	14µM	13µM	0	?	25µM	?
O=C(CC1Sc2ccccc2NC1=O)Nc1cccc(C(=O)O)c1 (stereo not drawn)	39.8µM	56.2µM	0	0	50.1µM	?
CCOC(=O)c1ccc(N2C(=O)CC(NC3CCN(C(=O)c4cccc(Cl)c4)CC3)C2=O)cc1 (stereo not drawn)	16µM	0	0	0	0	0
